Results taken from PubChem BioAssay (EPA / NIEHS).
Records with an inconclusive call do not appear. Some structures have more than one record in an assay (separate samples or runs), and their calls can disagree. Active and inactive are the calls of the source. The calls were made as follows: active = hit-call score of the fitted dose curve at least 0.9, where 1 is the maximum; inconclusive = response in the unintended direction; inactive = score below 0.9.

What was measured:
[1] = biological target: Estrogen receptor (Homo sapiens) (UniProt P03372); experiment: NVS_NR_hER: NovaScreen (NVS) Nuclear Receptor Binding Assay for human Estrogen Receptor (ER) (AID 2283348)
Estrogen receptor (Homo sapiens), sequence (P03372 whole entry, looked up, the tested form may be a part): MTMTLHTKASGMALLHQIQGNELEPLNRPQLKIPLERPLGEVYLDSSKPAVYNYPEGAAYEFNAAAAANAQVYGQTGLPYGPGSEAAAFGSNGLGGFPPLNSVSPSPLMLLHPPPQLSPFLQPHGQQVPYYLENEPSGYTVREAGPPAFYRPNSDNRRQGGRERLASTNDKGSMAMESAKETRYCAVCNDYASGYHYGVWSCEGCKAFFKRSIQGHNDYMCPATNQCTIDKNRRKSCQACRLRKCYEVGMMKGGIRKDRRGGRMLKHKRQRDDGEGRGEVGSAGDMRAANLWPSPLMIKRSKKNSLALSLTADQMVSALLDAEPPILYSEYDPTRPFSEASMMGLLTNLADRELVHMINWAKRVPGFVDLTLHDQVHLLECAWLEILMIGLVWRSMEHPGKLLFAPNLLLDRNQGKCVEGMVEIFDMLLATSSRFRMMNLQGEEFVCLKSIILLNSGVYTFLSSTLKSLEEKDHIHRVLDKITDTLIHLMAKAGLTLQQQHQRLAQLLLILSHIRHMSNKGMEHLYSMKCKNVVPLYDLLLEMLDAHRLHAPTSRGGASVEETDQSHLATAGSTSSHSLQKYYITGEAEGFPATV
Summary of the method: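 Scintillation signal from bound radioligand was measured 18 hours after chemical addition to cell-free MCF7 protein extracts, with DMSO as baseline. Activity was scored as signal loss; compounds ran first at 25 uM in duplicate.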

[2] = biological target: Estrogen receptor (Homo sapiens) (UniProt P03372); experiment: OT_ER_ERaERa_1440: Odyssey Thera (OT) 24-hour HEK293T Protein-Complementation Assay for Estrogen Receptor-alpha/-alpha Homodimer (AID 2283349);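 also: hits raise fluorescence above DMSO for agonists and antagonists alike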
Summary of the method: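 Protein-fragment complementation between two human ERα ligand-binding domains (aa 310-547) in stably transfected HEK293T cells was monitored after 24 h treatment, using fluorescence intensity relative to vehicle controls.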

[3] = biological target: Estrogen receptor (Homo sapiens) (UniProt P03372); experiment: OT_ER_ERaERa_0480: Odyssey Thera (OT) 8-hour HEK293T Protein-Complementation Assay for Estrogen Receptor-alpha/-alpha Homodimer (AID 2283351);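 also: rise in fluorescence from reassembled reporter fragments on ERα LBD homodimer in nucleus or whole cell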
Summary of the method: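 The readout is complementation of fragments fused to the human ER alpha ligand-binding domain (aa 310-547), stably expressed in HEK293T cells. After 8 h of exposure, the increase in nuclear/cytoplasmic fluorescence was measured by laser scanning cytometry and fitted relative to DMSO.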

[4] = biological target: T1, Estrogen receptor (Homo sapiens) + Estrogen receptor beta (Homo sapiens) (UniProt P03372+Q92731); experiment: OT_ER_ERaERb_0480: Odyssey Thera (OT) 8-hour HEK293T Protein-Complementation Assay for Estrogen Receptor-alpha/-beta Heterodimer (AID 2283352)
T1 sequence (P03372 whole entry, looked up, the tested form may be a part): as above
T1 sequence (Q92731 whole entry, looked up, the tested form may be a part): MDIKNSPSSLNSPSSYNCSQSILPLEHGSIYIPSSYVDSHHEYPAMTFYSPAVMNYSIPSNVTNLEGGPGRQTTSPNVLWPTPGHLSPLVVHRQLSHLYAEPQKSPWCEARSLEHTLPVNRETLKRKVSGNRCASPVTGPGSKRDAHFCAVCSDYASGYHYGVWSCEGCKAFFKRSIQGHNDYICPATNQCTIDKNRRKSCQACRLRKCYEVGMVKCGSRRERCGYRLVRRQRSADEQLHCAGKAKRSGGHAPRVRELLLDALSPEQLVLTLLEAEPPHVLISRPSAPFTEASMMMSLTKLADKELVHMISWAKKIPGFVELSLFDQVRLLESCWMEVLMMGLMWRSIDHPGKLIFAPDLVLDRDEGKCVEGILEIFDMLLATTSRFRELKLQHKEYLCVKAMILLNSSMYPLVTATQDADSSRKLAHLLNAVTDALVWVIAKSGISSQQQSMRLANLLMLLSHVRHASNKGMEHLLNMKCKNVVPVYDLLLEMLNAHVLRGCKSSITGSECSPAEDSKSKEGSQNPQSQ
Summary of the method: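 Human HEK293T cells were treated for 8 hours and receptor heterodimerisation was detected through reconstitution of a fluorescent reporter split between ER-alpha and ER-beta ligand-binding domains. Activity was analysed as gain of signal against DMSO.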

[5] = biological target: T1, Estrogen receptor (Homo sapiens) + Estrogen receptor beta (Homo sapiens); experiment: OT_ER_ERaERb_1440: Odyssey Thera (OT) 24-hour HEK293T Protein-Complementation Assay for Estrogen Receptor-alpha/-beta Homodimer (AID 2283356);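 also: heteromer of ER alpha and ER beta binding domains; hits raise reporter fluorescence and both agonists and antagonists give an increase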
Summary of the method: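 24 h exposure; HEK293T PCA cells with ERα/ERβ LBD fragments; signal rise in nuclear or whole-cell fluorescence over vehicle.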

[6] = biological target: Estrogen receptor beta (Homo sapiens) (UniProt Q92731); experiment: OT_ER_ERbERb_0480: Odyssey Thera (OT) 8-hour HEK293T Protein-Complementation Assay for Estrogen Receptor-beta/-beta Homodimer (AID 2283357);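 also: active means signal gain over DMSO baseline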
Estrogen receptor beta (Homo sapiens), sequence (Q92731 whole entry, looked up, the tested form may be a part): as above
Summary of the method: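 Cells (HEK293T, stable ER-beta LBD PCA pair) are treated 8 hours, fixed and Draq5-stained; signal is fluorescence intensity increase relative to vehicle, fitted in the gain direction.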

[7] = biological target: PGR (gene 5241) (UniProt P06401); experiment: NVS_NR_hPR: NovaScreen (NVS) Nuclear Receptor Binding Assay for human Progestron Receptor (PR) (AID 2283360);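 also: active means loss of bound radioligand signal versus DMSO baseline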
Summary of the method: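 Competitive displacement of a labelled radioligand from T47D-derived receptor protein is measured in a cell-free format. Initial testing uses 25 uM in duplicate, with positive and negative controls on every plate.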

[8] = biological target: rat Serotonin Transporter (SERT), Slc6a4 (gene 25553) (UniProt P31652); experiment: NVS_TR_rSERT: NovaScreen (NVS) Transporter Assay for rat Serotonin Transporter (SERT) (AID 2283375)
Summary of the method: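 Using rat forebrain membrane SERT, test chemicals compete with a radioligand for 1 hour, and bound counts are taken by filter-based scintillation. Screening starts at 25 uM in duplicate, followed by concentration series for actives.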

[9] = biological target: Androgen Receptor/SRC-1 Co-activator, AR (gene 367) (UniProt P10275); experiment: OT_AR_ARSRC1_0960: Odyssey Thera (OT) 16-hour HEK293T Protein-Complementation Assay for Androgen Receptor/SRC-1 Co-activator (AID 2283353);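 also: actives raise the signal above DMSO so potency reflects increased AR and SRC-1 complex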
Androgen Receptor/SRC-1 Co-activator, AR (gene 367), sequence (P10275 whole entry, looked up, the tested form may be a part): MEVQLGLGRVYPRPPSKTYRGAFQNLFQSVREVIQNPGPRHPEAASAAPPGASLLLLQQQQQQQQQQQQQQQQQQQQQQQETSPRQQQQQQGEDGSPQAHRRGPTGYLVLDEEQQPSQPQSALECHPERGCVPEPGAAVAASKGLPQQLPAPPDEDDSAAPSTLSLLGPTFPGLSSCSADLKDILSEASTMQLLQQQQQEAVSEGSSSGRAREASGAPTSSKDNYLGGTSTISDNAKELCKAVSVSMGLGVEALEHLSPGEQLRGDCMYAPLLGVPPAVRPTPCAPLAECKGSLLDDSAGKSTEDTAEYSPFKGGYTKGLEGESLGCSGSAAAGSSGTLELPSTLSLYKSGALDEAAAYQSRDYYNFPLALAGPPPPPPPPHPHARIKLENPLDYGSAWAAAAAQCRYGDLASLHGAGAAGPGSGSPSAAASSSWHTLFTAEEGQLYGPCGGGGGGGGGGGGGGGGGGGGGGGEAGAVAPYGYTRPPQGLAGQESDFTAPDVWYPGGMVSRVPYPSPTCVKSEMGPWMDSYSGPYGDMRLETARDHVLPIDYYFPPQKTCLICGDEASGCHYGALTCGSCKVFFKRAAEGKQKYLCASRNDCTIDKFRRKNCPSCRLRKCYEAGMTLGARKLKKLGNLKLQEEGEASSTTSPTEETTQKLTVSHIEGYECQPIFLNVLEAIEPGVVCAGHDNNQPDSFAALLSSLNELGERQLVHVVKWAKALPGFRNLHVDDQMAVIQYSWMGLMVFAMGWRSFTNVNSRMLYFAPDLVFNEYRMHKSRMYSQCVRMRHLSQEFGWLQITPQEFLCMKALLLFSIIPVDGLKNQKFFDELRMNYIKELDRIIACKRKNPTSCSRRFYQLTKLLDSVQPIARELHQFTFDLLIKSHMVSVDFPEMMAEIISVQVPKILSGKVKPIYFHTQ
Summary of the method: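 HEK293T cells stably expressing AR and SRC-1 fused to Venus YFP fragments, imaged 16 h after dosing. Nuclear/cytoplasmic fluorescence ratio at 488 nm from at least 400 cells per image; gain of signal relative to DMSO.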

[10] = biological target: Androgen Receptor/SRC-1 Co-activator, AR (gene 367) (UniProt P10275); experiment: OT_AR_ARSRC1_0480: Odyssey Thera (OT) 8-hour HEK293T Protein-Complementation Assay for Androgen Receptor/SRC-1 Co-activator (AID 2283354);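 also: hits raise the complementation signal above DMSO so AC50 marks enhancers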
Summary of the method: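 Measures AR/SRC-1 binding by Venus YFP fragment complementation in HEK293T stable lines at 8 h post-dose. Imaging quantifies the 488nm nucleus/cytoplasm ratio in ≥400 cells; DMSO defines baseline.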

[11] = biological target: human Thyroid Receptor Alpha (TRa), THRA (gene 7067) (UniProt P10827); experiment: NVS_NR_hTRa_Antagonist: NovaScreen (NVS) Nuclear Receptor Binding Assay for human Thyroid Receptor Alpha Antagonism (TRa) (AID 2283362);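 also: activity is loss of signal relative to DMSO baseline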
Summary of the method: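 In this biochemical format, receptor protein is dosed with chemical and read after 1 hour via AlphaLISA. Decreases from the DMSO baseline indicate antagonist activity; screening used 25 uM in duplicate before concentration-response confirmation.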

[12] = biological target: Peroxisome proliferator-activated receptor gamma (Homo sapiens) (UniProt P37231); experiment: NVS_NR_hPPARg: NovaScreen (NVS) Nuclear Receptor Binding Assay for human Peroxisome Proliferator-activated Receptor gamma (PPARg) (AID 2283370)
Peroxisome proliferator-activated receptor gamma (Homo sapiens), sequence (P37231 whole entry, looked up): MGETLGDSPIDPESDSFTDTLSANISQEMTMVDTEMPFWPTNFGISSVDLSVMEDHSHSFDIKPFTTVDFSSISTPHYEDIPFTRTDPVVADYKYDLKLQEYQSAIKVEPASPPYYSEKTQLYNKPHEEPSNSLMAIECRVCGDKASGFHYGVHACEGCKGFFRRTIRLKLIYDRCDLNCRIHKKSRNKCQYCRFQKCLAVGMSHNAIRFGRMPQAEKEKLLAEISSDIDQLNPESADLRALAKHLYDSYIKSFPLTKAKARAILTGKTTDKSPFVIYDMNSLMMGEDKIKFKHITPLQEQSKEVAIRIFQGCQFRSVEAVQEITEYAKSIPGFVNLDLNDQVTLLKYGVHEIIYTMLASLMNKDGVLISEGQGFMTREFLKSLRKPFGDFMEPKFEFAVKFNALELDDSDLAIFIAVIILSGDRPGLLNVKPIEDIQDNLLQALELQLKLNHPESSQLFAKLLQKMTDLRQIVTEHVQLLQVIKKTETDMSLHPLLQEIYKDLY
Summary of the method: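 Extracted receptor protein, cell-free; compound incubated 2 h then fluorescence polarization read. Baseline: DMSO. Actives from 25 uM duplicate screen re-run across concentrations.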

[13] = biological target: rat Mineralocorticoid Receptor (MR), Nr3c2 (gene 25672) (UniProt P22199); experiment: NVS_NR_rMR: NovaScreen (NVS) Nuclear Receptor Binding Assay for rat Mineralocorticoid Receptor (MR) (AID 2283355)
rat Mineralocorticoid Receptor (MR), Nr3c2 (gene 25672), sequence (P22199 whole entry, looked up): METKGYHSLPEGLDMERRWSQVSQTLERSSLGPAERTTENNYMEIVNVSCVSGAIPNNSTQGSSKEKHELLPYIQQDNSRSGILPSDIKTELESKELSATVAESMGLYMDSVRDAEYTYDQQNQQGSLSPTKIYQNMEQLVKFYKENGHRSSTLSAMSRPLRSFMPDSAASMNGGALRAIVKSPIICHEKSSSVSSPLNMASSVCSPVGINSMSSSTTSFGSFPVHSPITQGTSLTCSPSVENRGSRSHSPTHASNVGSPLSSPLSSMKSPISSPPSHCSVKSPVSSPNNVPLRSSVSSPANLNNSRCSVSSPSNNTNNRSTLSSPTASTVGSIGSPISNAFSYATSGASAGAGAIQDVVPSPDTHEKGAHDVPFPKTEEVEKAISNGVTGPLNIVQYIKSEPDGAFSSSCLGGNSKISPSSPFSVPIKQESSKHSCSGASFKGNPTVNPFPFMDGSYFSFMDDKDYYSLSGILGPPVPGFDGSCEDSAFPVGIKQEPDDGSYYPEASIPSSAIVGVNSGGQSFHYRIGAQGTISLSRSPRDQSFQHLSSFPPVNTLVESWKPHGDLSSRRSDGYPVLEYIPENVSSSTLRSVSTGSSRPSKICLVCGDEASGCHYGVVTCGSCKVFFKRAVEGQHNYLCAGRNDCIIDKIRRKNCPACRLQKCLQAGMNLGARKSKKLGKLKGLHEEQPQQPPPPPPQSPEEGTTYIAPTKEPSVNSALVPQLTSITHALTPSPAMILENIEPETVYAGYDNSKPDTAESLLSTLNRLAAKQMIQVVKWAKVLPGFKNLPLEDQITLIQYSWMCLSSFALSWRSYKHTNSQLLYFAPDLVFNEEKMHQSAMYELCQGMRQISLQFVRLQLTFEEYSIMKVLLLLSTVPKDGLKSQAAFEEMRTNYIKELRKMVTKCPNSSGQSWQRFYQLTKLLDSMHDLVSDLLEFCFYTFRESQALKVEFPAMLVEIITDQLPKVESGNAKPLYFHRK
Summary of the method: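 Adrenalectomized rat brain supernatant was dosed with test chemical, then radioligand binding was measured by scintillation counting at 24 h. Initial testing ran in duplicate at 25 uM, followed by concentration series for actives.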

[14] = biological target: Glucocorticoid receptor (Homo sapiens) (UniProt P04150); experiment: NVS_NR_hGR: NovaScreen (NVS) Nuclear Receptor Binding Assay for human Glucocorticoid Receptor (GR) (AID 2283363);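 also: activity is loss of specific radioligand binding signal relative to DMSO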
Glucocorticoid receptor (Homo sapiens), sequence (P04150 whole entry, looked up): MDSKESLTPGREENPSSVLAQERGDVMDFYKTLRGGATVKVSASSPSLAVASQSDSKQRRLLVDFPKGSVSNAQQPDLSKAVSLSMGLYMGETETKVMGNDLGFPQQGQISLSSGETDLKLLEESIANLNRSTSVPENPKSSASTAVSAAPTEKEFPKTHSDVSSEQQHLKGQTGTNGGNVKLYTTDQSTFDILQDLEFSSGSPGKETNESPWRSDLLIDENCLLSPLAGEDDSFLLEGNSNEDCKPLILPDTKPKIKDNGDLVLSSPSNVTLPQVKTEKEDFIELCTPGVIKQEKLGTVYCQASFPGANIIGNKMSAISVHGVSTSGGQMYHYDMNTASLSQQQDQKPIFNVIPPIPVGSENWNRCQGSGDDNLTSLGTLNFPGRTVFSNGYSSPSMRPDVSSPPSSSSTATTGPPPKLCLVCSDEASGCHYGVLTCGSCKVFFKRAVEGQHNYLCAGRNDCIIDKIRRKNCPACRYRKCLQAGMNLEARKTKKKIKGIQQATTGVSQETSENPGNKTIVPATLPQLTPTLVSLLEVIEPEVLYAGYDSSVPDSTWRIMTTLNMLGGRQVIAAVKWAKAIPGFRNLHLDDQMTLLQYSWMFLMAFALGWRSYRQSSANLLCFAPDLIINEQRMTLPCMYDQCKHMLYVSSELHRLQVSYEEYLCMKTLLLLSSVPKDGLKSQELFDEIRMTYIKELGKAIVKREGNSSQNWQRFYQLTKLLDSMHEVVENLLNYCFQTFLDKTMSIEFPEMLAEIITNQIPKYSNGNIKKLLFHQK
Summary of the method: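 Competitive displacement of a labelled ligand was measured on cell-free receptor preparations after 16 h exposure. Initial testing used 25 uM in duplicate with plate controls; confirmed actives went into concentration series.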

[15] = biological target: Nuclear receptor subfamily 1 group I member 2 (Homo sapiens) (UniProt O75469); experiment: NVS_NR_hPXR: NovaScreen (NVS) Nuclear Receptor Binding Assay for human Pregnane X Receptor (PXR) (AID 2283365);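 also: a drop in FRET signal versus DMSO baseline means the compound binds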
Summary of the method: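 Read-out: TR-FRET, human PXR, 2 h post-dosing, cell-free. Loss of signal vs DMSO taken as binding activity; 25 uM primary, concentration series secondary.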

[16] = biological target: human Peroxisome Proliferator-activated Receptor alpha (PPARa), PPARA (gene 5465) (UniProt Q07869); experiment: NVS_NR_hPPARa: NovaScreen (NVS) Nuclear Receptor Binding Assay for human Peroxisome Proliferator-activated Receptor alpha (PPARa) (AID 2283359);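 also: activity means loss of TR-FRET signal versus DMSO baseline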
human Peroxisome Proliferator-activated Receptor alpha (PPARa), PPARA (gene 5465), sequence (Q07869 whole entry, looked up): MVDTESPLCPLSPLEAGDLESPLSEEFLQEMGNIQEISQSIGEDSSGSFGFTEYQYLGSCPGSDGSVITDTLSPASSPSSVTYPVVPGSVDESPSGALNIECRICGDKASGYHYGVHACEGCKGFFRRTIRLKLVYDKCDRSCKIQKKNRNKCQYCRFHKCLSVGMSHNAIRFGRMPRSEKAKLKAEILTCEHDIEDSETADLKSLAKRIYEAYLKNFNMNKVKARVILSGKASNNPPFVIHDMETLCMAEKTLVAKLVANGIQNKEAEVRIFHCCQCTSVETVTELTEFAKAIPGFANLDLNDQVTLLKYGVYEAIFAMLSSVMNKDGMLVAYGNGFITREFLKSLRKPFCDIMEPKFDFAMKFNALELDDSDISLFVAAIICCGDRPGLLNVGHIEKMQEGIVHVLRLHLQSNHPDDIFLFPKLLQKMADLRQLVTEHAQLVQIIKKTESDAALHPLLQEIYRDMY
Summary of the method: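 Chemicals were first screened in duplicate at 25 uM, and active ones were retested across concentration series. Binding was monitored by TR-FRET one hour after dosing, with decreased signal against DMSO counted as activity.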

[17] = biological target: rat Androgen Receptor (AR), Ar (gene 24208) (UniProt P15207); experiment: NVS_NR_rAR: NovaScreen (NVS) Nuclear Receptor Binding Assay for rat Androgen Receptor (AR) (AID 2283366)
Summary of the method: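 Cell-free radioligand binding on extracts of prostate from testosterone-pretreated rats, read by filter-based scintillation counting 18 h after dosing. Loss of bound signal fitted positively versus DMSO; primary screen in duplicate at 25 uM, actives followed up in concentration series.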

CC1=CCC2C(C1)C2(C)C (stereo not drawn)
outcome [1]: inactive

Cc1cc(C2(c3cc(C)c(O)cc3C)OS(=O)(=O)c3ccccc32)c(C)cc1O
AC50 [1]: 5.05 µM (active)

CC(=O)OCCC(C)CC(C)(C)C (stereo not drawn)
outcome [2]: inactive
outcome [3]: inactive

c1cc(C(c2ccc(OCC3CO3)cc2)c2ccc(OCC3CO3)cc2)ccc1OCC1CO1 (stereo not drawn)
outcome [1]: inactive

CC(=O)OCCOC(C)=O
outcome [2]: inactive
outcome [3]: inactive
outcome [4]: inactive
outcome [5]: inactive
outcome [6]: inactive

CN(CCOc1ccc(CC2SC(=O)NC2=O)cc1)c1ccccn1 (stereo not drawn)
outcome [1]: inactive
outcome [7]: inactive
AC50 [8]: 2.07 µM (active)

CCCCCCCCC
outcome [2]: inactive
outcome [3]: inactive
outcome [4]: inactive
outcome [5]: inactive
outcome [6]: inactive

CCN(CC)c1ccc2c(-c3ccccc3C(=O)O)c3ccc(=[N+](CC)CC)cc-3oc2c1
AC50 [2]: 12.2 µM (active)
AC50 [3]: 12.2 µM (active)
AC50 [4]: 12 µM (active)
AC50 [5]: 12 µM (active)
AC50 [6]: 12.2 µM (active)

O=C1c2ccccc2C(=O)N1SC1CCCCC1
outcome [1]: inactive
outcome [2]: inactive
outcome [3]: inactive
outcome [4]: inactive
outcome [6]: inactive

COC(=O)C1=C(C)NC(C)=C(C(=O)OCCN(C)Cc2ccccc2)C1c1cccc([N+](=O)[O-])c1 (stereo not drawn)
AC50 [1]: 9.13 µM (active)

CNCCCC12CCC(c3ccccc31)c1ccccc12
outcome [1]: inactive

CCCCCCCCC=O
outcome [1]: inactive
outcome [2]: inactive
outcome [3]: inactive
outcome [4]: inactive
outcome [5]: inactive
outcome [6]: inactive

O=Nc1ccc(Nc2ccccc2)cc1
outcome [1]: inactive
outcome [2]: inactive
outcome [3]: inactive
AC50 [9]: 14.2 µM (active)
AC50 [10]: 11 µM (active)
outcome [5]: inactive
AC50 [11]: 17.6 µM (active)
outcome [12]: inactive

Clc1ccc2c(c1)C(N1CCNCC1)=Nc1ccccc1O2
outcome [1]: inactive

C#C[C@]1(O)CC[C@H]2[C@@H]3CCC4=Cc5oncc5C[C@]4(C)[C@H]3CC[C@@]21C
AC50 [1]: 11.5 µM (active)
outcome [1]: inactive
outcome [13]: inactive
AC50 [7]: 41.5 µM (active)
AC50 [14]: 0.319 µM (active)

CC(C)(C)C(=O)c1ccccc1
outcome [2]: inactive
outcome [3]: inactive

O=C(O)CCSCCC(=O)O
outcome [1]: inactive

Cc1ccc(S)cc1
outcome [2]: inactive
outcome [3]: inactive
outcome [4]: inactive
outcome [5]: inactive
outcome [6]: inactive

CCCCCCCCCC=O
outcome [2]: inactive
outcome [3]: inactive
outcome [4]: inactive
outcome [5]: inactive

CCC/C=C/C=O
outcome [2]: inactive
outcome [3]: inactive
outcome [4]: inactive
outcome [9]: inactive
outcome [10]: inactive
outcome [5]: inactive
outcome [6]: inactive
outcome [15]: inactive
outcome [12]: inactive

O=C(COc1ccc(Cl)cc1)N1CCN(Cc2ccc3c(c2)OCO3)CC1
outcome [1]: inactive

CC1COc2ccccc2N1C(=O)C(Cl)Cl (stereo not drawn)
AC50 [1]: 0.0627 µM (active)
outcome [2]: inactive
outcome [3]: inactive
outcome [4]: inactive
outcome [5]: inactive
outcome [6]: inactive

CC(=O)[C@H]1CC[C@H]2[C@@H]3CC=C4C[C@@H](O)CC[C@]4(C)[C@H]3CC[C@]12C
outcome [1]: inactive

NC(=O)Nc1ccc(Cl)cc1
outcome [2]: inactive
outcome [3]: inactive
outcome [4]: inactive
outcome [5]: inactive
outcome [6]: inactive

CC(C)C(C)(C)C(C)(C)C(C)(C)S
outcome [1]: inactive

CC(C)c1cccc(O)c1
outcome [1]: inactive
outcome [2]: inactive
outcome [3]: inactive
AC50 [4]: 52 µM (active)
outcome [5]: inactive
AC50 [6]: 52 µM (active)
outcome [15]: inactive

CC(=O)C=CC1=C(C)CCCC1(C)C
outcome [2]: inactive
outcome [3]: inactive

CN(C)CCCN
outcome [2]: inactive
outcome [3]: inactive

C=C(C)C(=O)O
outcome [2]: inactive
outcome [3]: inactive
outcome [4]: inactive
outcome [5]: inactive

NNc1nc(-c2ccc(N)cc2)cs1
outcome [1]: inactive

CCCC(=O)c1cc(O)c(O)cc1O
AC50 [1]: 7.55 µM (active)

CC(=O)O[C@]1(C(C)=O)CC[C@H]2[C@@H]3C[C@H](C)C4=CC(=O)CC[C@]4(C)[C@H]3CC[C@@]21C
AC50 [13]: 0.569 µM (active)
AC50 [14]: 0.00114 µM (active)

CCCCCCCCCCCCCOS(=O)(=O)O
AC50 [16]: 2.1 µM (active)
AC50 [14]: 2.94 µM (active)
AC50 [17]: 1.7 µM (active)

CCCCC[Si](OCC)(OCC)OCC
outcome [16]: inactive
